Values joined by “and” are separate entries in the source; they are usually repeats but may differ in a detail not shown here. Equal values may be shown once. Inconclusive results are not listed. Active and inactive are the calls of the source. Unless noted, the call rests on the fitted dose curve; in most records, active means well fitted curve in the direction sought with a large enough effect; inconclusive means small, poorly fitted or top-dose-only effect, or another doubt; inactive means no such curve, though single readings can be large; an effect the other way counts as inactive or inconclusive.
Columns and labels:
[1] = qHTS Assay for Identifying Gametocytocidal Compounds (AID 743244); further: potency means the concentration at half of the fitted maximal effect;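 on max response: on the % scale 0 is the no-effect control and ±100 the full control effect; actives lower the fluorescent signal which means gametocytes are killed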; settings: P. falciparum 3D7 stage III-V gametocytes, alamarBlue, 72 h; max response: stronger effect = lower value
Summary of the method: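 In this qHTS viability screen, late-stage 3D7 gametocytes are incubated with compound for 72 h, then with alamarBlue for 24 h; reduced resorufin fluorescence marks killing.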

[2] = qHTS profiling for inhibitors of Plasmodium falciparum (3D7) proliferation (AID 743322; call rule not given here;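 further: infected erythrocytes exposed to compound for 72 h before lysis; 100% = DMSO vehicle wells and 0% = 0.29 µM artemisinin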); settings: P. falciparum 3D7 proliferation; at 28.7 µM (top of the series) unless noted
Summary of the method: (§1)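 Erythrocytes infected with P. falciparum (0.3% parasitemia, 2.5% hematocrit) incubated with compounds 72 h at 37 C, 5% CO2. Lysis with saponin/Triton buffer containing SYBR Green I, overnight at room temperature in the dark; DNA fluorescence (485/535 nm) normalised to 0.29 uM artemisinin and DMSO.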

[3] = qHTS profiling for inhibitors of Plasmodium falciparum (DD2) proliferation (AID 743323; call rule not given here); settings: lower = more inhibition; at 28.7 µM (top of the series) unless noted
Summary of the method: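 P. falciparum Dd2-infected erythrocytes (0.3% parasitemia, 2.5% hematocrit) exposed 72 h at 37 C, 5% CO2. Lysis with SYBR Green, overnight at room temperature, fluorescence 485/535 nm; normalized to 0.29 uM artemisinin and DMSO.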

[4] = qHTS profiling for inhibitors of Plasmodium falciparum (HB3) proliferation (AID 743324); settings: Plasmodium falciparum HB3 blood-stage proliferation; at 28.7 µM (top of the series) unless noted;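 further: 100% = DMSO vehicle wells and 0% = artemisinin-treated control wells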
Summary of the method: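 P. falciparum HB3 grown in erythrocytes (0.3% parasitemia, 2.5% hematocrit final) with compound for 72 h at 37 C, 5% CO2. Parasite DNA detected by SYBR Green after saponin/triton lysis overnight; normalized to 0.29 uM artemisinin and DMSO.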

[5] = qHTS profiling of the MIPE4 collection as inhibitors of Plasmodium falciparum (3D7) proliferation (AID 743344; call rule not given here;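 further: scaled between DMSO vehicle wells and 0.29 µM artemisinin as full inhibition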); settings: P. falciparum 3D7 in erythrocytes, SYBR Green DNA fluorescence, 72 h; at 28.5 µM (top of the series) unless noted
Summary of the method: as §1

[6] = qHTS profiling of the MIPE4 collection as inhibitors of Plasmodium falciparum (DD2) proliferation (AID 743345; call rule not given here); settings: P. falciparum Dd2 in erythrocytes, SYBR Green DNA, 72 h; at 28.5 µM (top of the series) unless noted
Summary of the method: as §1

[7] = qHTS profiling of the MIPE4 collection as inhibitors of Plasmodium falciparum (DD2) proliferation (Rep 2) (AID 743346; call rule not given here); settings: P. falciparum Dd2 in erythrocytes, SYBR Green DNA, 72 h; at 28.5 µM (top of the series) unless noted
Summary of the method: as §1

[8] = qHTS profiling of the MIPE4 collection as inhibitors of Plasmodium falciparum (HB3) proliferation (AID 743347; call rule not given here;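 further: plate controls were DMSO vehicle wells for no effect and artemisinin wells for full effect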); settings: P. falciparum HB3 in erythrocytes, SYBR Green DNA, 72 h; at 28.5 µM (top of the series) unless noted
Summary of the method: as §1

[9] = target: Arylsulfatase A (Homo sapiens) (UniProt P15289); assay: qHTS screen for enhancers of Arylsulfatase A (ASA1): LOPAC Validation Assay (AID 720538); settings: outcome: dose series up to 57.5 µM; further: 0% is about no effect
Chain of Arylsulfatase A (Homo sapiens) (P15289 whole entry, looked up): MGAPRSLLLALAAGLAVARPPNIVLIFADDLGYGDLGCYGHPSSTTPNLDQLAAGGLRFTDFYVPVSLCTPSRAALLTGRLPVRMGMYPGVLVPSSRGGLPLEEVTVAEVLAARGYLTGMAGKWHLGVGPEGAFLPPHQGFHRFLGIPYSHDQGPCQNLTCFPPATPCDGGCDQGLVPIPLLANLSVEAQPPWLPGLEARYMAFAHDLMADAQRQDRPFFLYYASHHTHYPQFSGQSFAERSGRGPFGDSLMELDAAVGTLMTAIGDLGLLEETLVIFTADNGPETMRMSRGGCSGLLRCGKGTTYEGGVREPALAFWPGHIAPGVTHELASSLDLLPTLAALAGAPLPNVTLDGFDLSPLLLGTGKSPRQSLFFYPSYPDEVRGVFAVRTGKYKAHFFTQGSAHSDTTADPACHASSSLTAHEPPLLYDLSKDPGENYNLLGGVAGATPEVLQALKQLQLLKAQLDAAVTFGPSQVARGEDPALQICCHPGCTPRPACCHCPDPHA
Summary of the method: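 First, ASA-I179S fibroblasts from an MLD patient adhered for 6 hrs. Next, compounds were added for 48h. Then pNCS substrate (0.5mM final) with lysis buffer reacted 14h at room temperature before NaOH stop and fluorescence measurement.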

[10] = qHTS for compounds that reverse cellular toxicity of Amyloid beta (A-beta) peptide in yeast: LOPAC Validation Assay (AID 720559);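 further: plate controls were DMSO for no effect and equimolar ferric chloride plus clioquinol rescue for full effect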
Summary of the method: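 Activity is expressed relative to DMSO and an equimolar ferric chloride/clioquinol mix. Compounds were pinned into medium with A-beta-expressing yeast, grown 48 hr at 30 C, then read by absorbance at 600 nm.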

[11] = qHTS for Activators of Parkin Expression: LOPAC Validation Assay (NLuc Reporter) (AID 720572;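 further: 0% = DMSO and 100% = positive control compound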)
Summary of the method: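 Neuronal line stably carrying a FLuc/NLuc coincidence reporter under the Parkin promoter, seeded 24 h, then dosed in 7-point series for 24 h at 37 C. NLuc luminescence read after FLuc; normalized to DMSO and positive control (100%).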

[12] = target: T1, Hexokinase-4 (Homo sapiens) + Glucokinase regulatory protein (Homo sapiens) (UniProt P35557+Q14397); assay: qHTS assay for inhibitors of recombinant human GCK-GKRP interaction: Diaphorase-coupled assay (AID 743205)
T1 sequence (P35557 whole entry, looked up): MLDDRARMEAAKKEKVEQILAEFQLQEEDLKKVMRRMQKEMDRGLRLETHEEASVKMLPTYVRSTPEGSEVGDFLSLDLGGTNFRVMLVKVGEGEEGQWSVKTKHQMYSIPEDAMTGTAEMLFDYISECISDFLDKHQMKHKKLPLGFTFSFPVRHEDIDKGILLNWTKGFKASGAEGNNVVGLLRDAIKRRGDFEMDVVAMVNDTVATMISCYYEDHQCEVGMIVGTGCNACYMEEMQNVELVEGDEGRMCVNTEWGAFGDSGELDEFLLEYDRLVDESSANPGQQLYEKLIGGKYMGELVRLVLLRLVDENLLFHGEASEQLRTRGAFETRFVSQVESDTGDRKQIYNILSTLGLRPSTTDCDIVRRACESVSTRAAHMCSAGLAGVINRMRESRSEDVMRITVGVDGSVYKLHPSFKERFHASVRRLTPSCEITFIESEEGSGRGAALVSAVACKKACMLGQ
T1 sequence (Q14397 whole entry, looked up): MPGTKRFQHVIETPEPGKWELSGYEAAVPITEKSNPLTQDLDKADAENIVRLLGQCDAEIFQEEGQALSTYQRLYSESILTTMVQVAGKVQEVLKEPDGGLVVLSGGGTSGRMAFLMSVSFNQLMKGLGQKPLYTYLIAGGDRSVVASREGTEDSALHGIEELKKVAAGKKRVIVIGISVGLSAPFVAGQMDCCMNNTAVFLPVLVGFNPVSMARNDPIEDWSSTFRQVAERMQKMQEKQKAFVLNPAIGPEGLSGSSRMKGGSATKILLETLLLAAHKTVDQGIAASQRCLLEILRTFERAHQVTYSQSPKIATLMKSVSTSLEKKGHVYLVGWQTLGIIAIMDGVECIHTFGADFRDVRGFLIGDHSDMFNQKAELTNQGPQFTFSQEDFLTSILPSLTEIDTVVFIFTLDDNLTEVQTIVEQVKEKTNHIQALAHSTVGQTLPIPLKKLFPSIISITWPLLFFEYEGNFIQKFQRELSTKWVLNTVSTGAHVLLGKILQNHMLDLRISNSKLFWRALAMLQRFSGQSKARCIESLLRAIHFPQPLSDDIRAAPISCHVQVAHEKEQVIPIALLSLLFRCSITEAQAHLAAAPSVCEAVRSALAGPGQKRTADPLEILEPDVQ
Summary of the method: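 Inhibitors of the GCK–GKRP complex relieve GKRP suppression of GCK, detected through a G6PDH–diaphorase cascade reducing resazurin. Human GST-GCK and FLAG-GKRP are used at 10 nM with 5 mM glucose and 0.4 mM ATP.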

[13] = target: T1, Hexokinase-4 (Homo sapiens) + Glucokinase regulatory protein (Homo sapiens); assay: qHTS assay for inhibitors of recombinant human GCK-GKRP interaction: ADP-Glo assay (AID 743206);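 further: plate controls were DMSO plus enzyme for no effect and no enzyme for full effect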
Summary of the method: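 GST-GCK and FLAG-GKRP (15 nM each in the dispensed mix, with 2 uM S6P) react with 0.4 mM ATP and 5 mM glucose (final) in Hepes pH 7.6 for 60 min at room temperature. ADP is measured by ADP-Glo luminescence.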

[14] = target: T1, Hexokinase-4 (Homo sapiens) + Glucokinase regulatory protein (Homo sapiens); assay: qHTS assay for inhibitors of recombinant human GCK-GKRP interaction: HTRF assay (AID 743207);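 further: 0% = DMSO with GCK present and -100% = DMSO wells lacking GCK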
Summary of the method: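 Steps: dispense GCK–GKRP complex (5 nM each, GST- and FLAG-tagged) with 2 uM S6P; pin in compounds; add XL665/Eu-cryptate-labelled antibodies; incubate 60 min at room temperature; read time-resolved FRET at 665 and 615 nm.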

[15] = qHTS for Activators of Parkin Expression: LOPAC Validation Assay (FLuc Reporter) (AID 720573;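 further: 0% = DMSO and 100% = positive control compounds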)
Summary of the method: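 A neuronal cell line harbouring FLuc and NLuc reporters behind the Parkin promoter was exposed to compounds for 24 h. Firefly luciferase signal, measured after 10 min with detection reagent, was scaled to DMSO and positive-control wells.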

[16] = qHTS assay for small molecule agonists of the antioxidant response element (ARE) signaling pathway measured by Nrf2-dependant transcriptional activity (AID 720636; active means well fitted curve in the direction sought with a large enough effect in the repeat runs; an effect the other way counts as inactive or inconclusive;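 further: HepG2 cells with an ARE-driven luciferase reporter; % of control where 0% means no effect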)
Summary of the method: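 Nrf2-dependent transcription is measured in ARE-luc HepG2 cells: compound is applied for 16 hr at 37 C after a 6 hr attachment period, and luciferase activity is quantified by luminescence using ONE-Glo.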

[17] = qHTS assay for small molecule antagonists of the retinoid-related orphan receptor gamma (ROR-gamma) signaling pathway - cell viability counter screen (AID 720652; active means well fitted curve in the direction sought with a large enough effect in the repeat runs; an effect the other way counts as inactive or inconclusive;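 further: CHO reporter cells with doxycycline-induced ROR-gamma expression; compound exposure lasted 16 hr before ATP read; on the % scale 0 is the no-effect control and ±100 the full control effect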)
Summary of the method: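 Counter screen in CHO cells carrying TET-inducible ROR-gamma and an ROR response element-luciferase reporter; cells plated 5 hr, compound pinned, doxycycline added, then 16 hr at 37 C. Viability read as intracellular ATP by CellTiter-Glo luminescence.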

[18] = qHTS assay for cell viability of HEK293 cells (AID 743288); settings: ATP luminescence (CellTiter-Glo), 18 h; max response: stronger effect = lower value; further: on the % scale 0 is the no-effect control and ±100 the full control effect; nearly all actives have a fitted effect of over 50% in size
Summary of the method: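 The Tox21 protocol used parental HEK293 cells treated for 18 h at 37 C with compounds delivered by pintool; ATP-coupled luminescence after 30 min at room temperature gave viability.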

[19] = qHTS assay for cell viability of the p53RE-bla HCT-116 cell line (AID 743292); further: on the % scale 0 is the no-effect control and ±100 the full control effect; nearly all actives have a fitted effect of over 55% in size
Summary of the method: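 ATP-based luminescence, 16 h compound exposure at 37 C, p53RE-bla HCT-116 cells at 4,000/well.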

Compound: O=C(O)CCc1ccc(NCc2cccc(Oc3ccccc3)c2)cc1
- max response [1]: 20.3% (inactive)
- remaining parasite growth % (stronger effect = lower value) [2]: 29.5%
- activity, percent of control [3]: 102%
- remaining proliferation (% of control), lower = more inhibition [4]: 98.6%
- parasite growth, % of DMSO control [5]: 93.6%
- parasite growth remaining, % of DMSO control (lower = more inhibition) [6]: 87.8%
- parasite growth, % of control (lower = inhibition) [7]: 210%
- growth, % of control [8]: 76.8%

Compound: Nc1ncnc2nc(-c3ccc(N4CCOCC4)nc3)cc(-c3cccc(Br)c3)c12
- outcome [9]: inactive
- outcome [10]: inactive
- max response [1]: -13.8% (inactive)

Compound: Nc1nc2ccc(OC(F)(F)F)cc2s1
- outcome [10]: inactive
- Potency [11]: inactive
- outcome [12]: inactive
- max response [1]: 5.46% (inactive) and 13.2% (inactive)
- remaining parasite growth % (stronger effect = lower value) [2]: 105%
- activity, percent of control [3]: 105%
- parasite growth, % of DMSO control [5]: 7.34%
- parasite growth remaining, % of DMSO control (lower = more inhibition) [6]: 7.7%
- parasite growth, % of control (lower = inhibition) [7]: 33.2%
- growth, % of control [8]: 7.48%

Compound: COc1nc(-c2ccc3c(c2)OCO3)n(-c2ccc(NC(=O)CSc3ccccc3)cc2)n1
- max response [1]: 6.75% (inactive)
- remaining parasite growth % (stronger effect = lower value) [2]: 96.2%
- activity, percent of control [3]: 95.9%
- remaining proliferation (% of control), lower = more inhibition [4]: 94.2%
- parasite growth, % of DMSO control [5]: 51.6%
- parasite growth remaining, % of DMSO control (lower = more inhibition) [6]: 86.8%
- parasite growth, % of control (lower = inhibition) [7]: 61.9%
- growth, % of control [8]: 82%

Compound: O=C(O)c1ccc(-c2c[nH]c3ccc(-c4ccccc4)cc23)cc1C1CCCC1
- max response [1]: 15.6% (inactive)
- remaining parasite growth % (stronger effect = lower value) [2]: -0.426%
- activity, percent of control [3]: 0.0014%
- remaining proliferation (% of control), lower = more inhibition [4]: -0.0688%

Compound: CO[C@@H]1[C@H](N(C)C(=O)c2ccccc2)C[C@H]2O[C@]1(C)n1c3ccccc3c3c4c(c5c6ccccc6n2c5c31)C(=O)NC4
- Potency [1]: 5.9 µM (active)

Compound: CCN(CCCO)CCCOc1ccc2c(Nc3cc(CC(=O)Nc4cccc(F)c4)[nH]n3)ncnc2c1
- Potency [1]: 0.743 µM (active)
- remaining parasite growth % (stronger effect = lower value) [2]: -1.31%
- activity, percent of control [3]: 1.34%
- remaining proliferation (% of control), lower = more inhibition [4]: 0.759%

Compound: C/C(=C\C(=O)Nc1ccccc1C(=O)O)c1ccc2ccccc2c1
- max response [1]: 90.9% (inactive)
- remaining parasite growth % (stronger effect = lower value) [2]: 32.7%
- activity, percent of control [3]: 101%
- remaining proliferation (% of control), lower = more inhibition [4]: 114%

Compound: Nc1nc2c(ncn2COCCO)c(=O)[nH]1
- outcome [9]: inactive
- outcome [10]: inactive
- outcome [12]: inactive
- outcome [13]: inactive
- outcome [14]: inactive
- max response [1]: 17.4% (inactive) and 18.4% (inactive)
- parasite growth, % of DMSO control [5]: 96.7%
- parasite growth remaining, % of DMSO control (lower = more inhibition) [6]: 97.6%
- parasite growth, % of control (lower = inhibition) [7]: 124%
- growth, % of control [8]: 99.6%

Compound: Clc1cccc(Cl)c1NC1=NCCN1
- outcome [10]: inactive
- Potency [11]: inactive
- outcome [15]: inactive
- outcome [12]: inactive
- max response [1]: 7.62% (inactive) and 5.35% (inactive)
- parasite growth, % of DMSO control [5]: 86.2%
- parasite growth remaining, % of DMSO control (lower = more inhibition) [6]: 77.5%
- parasite growth, % of control (lower = inhibition) [7]: 56.5%
- growth, % of control [8]: 70.5%

Compound: CNC(=O)c1ccccc1Sc1ccc2c(/C=C/c3ccccn3)n[nH]c2c1
- max response [1]: 40.9% (inactive)

Compound: CC(C)c1onc(-c2c(Cl)cccc2Cl)c1COc1ccc(/C=C/c2cccc(C(=O)O)c2)c(Cl)c1
- max response [1]: 14.5% (inactive)
- remaining parasite growth % (stronger effect = lower value) [2]: 28.5%
- activity, percent of control [3]: 74.9%
- remaining proliferation (% of control), lower = more inhibition [4]: 71.7%

Compound: CCOC(=O)N1CCC(=C2c3ccc(Cl)cc3CCc3cccnc32)CC1
- outcome [10]: inactive
- Potency [11]: inactive
- outcome [15]: inactive
- outcome [12]: inactive
- outcome [13]: inactive
- parasite growth, % of DMSO control [5]: 14.5%
- parasite growth remaining, % of DMSO control (lower = more inhibition) [6]: 56.2%
- parasite growth, % of control (lower = inhibition) [7]: 28.5%
- growth, % of control [8]: 13.8%

Compound: Cc1cc(C=c2sc3nc4ccccc4n3c2=O)c(C)n1-c1ccccc1
- max response [1]: 11.9% (inactive)
- remaining parasite growth % (stronger effect = lower value) [2]: 37.9%
- activity, percent of control [3]: 101%
- remaining proliferation (% of control), lower = more inhibition [4]: 116%
- parasite growth, % of DMSO control [5]: 84.9%
- parasite growth remaining, % of DMSO control (lower = more inhibition) [6]: 93.2%
- parasite growth, % of control (lower = inhibition) [7]: 73%
- growth, % of control [8]: 424%

Compound: NS(=O)(=O)c1cc2c(cc1Cl)NC=NS2(=O)=O
- outcome [10]: inactive
- Potency [11]: inactive
- outcome [15]: inactive
- outcome [16]: inactive
- outcome [17]: inactive
- outcome [12]: inactive
- max response [1]: -0.751% (inactive) and 21.2% (inactive)
- max response [18]: -1.12% (inactive)
- Potency [19]: inactive
- parasite growth, % of DMSO control [5]: 88.5%
- parasite growth remaining, % of DMSO control (lower = more inhibition) [6]: 91.5%
- parasite growth, % of control (lower = inhibition) [7]: 125%
- growth, % of control [8]: 105%
